Reference: PubChem BioAssay (NCI)
Compounds without any hit were thinned out: in the full panel of roughly 79,000, 15% have a hit. Activity calls are given as the source filed them. Cut-off read from the data, not from the text of the source: active = growth inhibition above about 70%; inactive = the rest.

What was measured:
[1] = NCI Yeast Anticancer Drug Screen. Data for the rad50 strain (AID 155);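 note: 0% = growth of vehicle-only cultures of the same strain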; conditions: S. cerevisiae rad50 strain growth inhibition, active compounds read high
How it was run: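 Readout: growth inhibition relative to vehicle-treated cultures. Compound exposure was carried out in a genetically defined yeast strain deficient in DNA damage repair.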

[2] = NCI Yeast Anticancer Drug Screen. Data for the mec2-1 strain (AID 157); conditions: S. cerevisiae mec2-1 strain, active compounds read high
How it was run: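 Growth inhibition is read against vehicle-treated controls after compound exposure of the mec2-1 yeast strain, which is defective in DNA damage repair or cell cycle control.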

[3] = NCI Yeast Anticancer Drug Screen. Data for the sgs1 mgt1 strain (AID 161);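 note: 0% = growth of cultures given vehicle only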; conditions: S. cerevisiae sgs1 mgt1 strain, active compounds read high
How it was run: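 This yeast growth screen uses a strain with defined DNA-repair lesions; compound-treated growth is compared with vehicle-treated growth.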

[4] = NCI Yeast Anticancer Drug Screen. Data for the cln2 rad14 strain (AID 165);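 note: 0% = growth equal to vehicle treated cultures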; conditions: S. cerevisiae cln2 rad14 strain, active compounds read high
How it was run: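 Growth inhibition, relative to vehicle-treated controls, is the read-out. The test organism is a yeast strain with defined genetic alterations, cln2 rad14.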

[5] = NCI Yeast Anticancer Drug Screen. Data for the bub3 strain (AID 167); conditions: S. cerevisiae bub3 mutant strain, active compounds read high
How it was run: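 Readout: yeast growth inhibition, expressed relative to vehicle-only wells. The test organism is a mutant strain from a panel with lesions in DNA repair or checkpoint genes.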

[6] = NCI Yeast Anticancer Drug Screen. Data for the mlh1 rad18 strain (AID 175); conditions: S. cerevisiae mlh1 rad18 strain growth inhibition, active compounds read high
How it was run: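 Cells of a genetically altered yeast strain, deficient in DNA damage repair, were treated with compound. Their growth was then compared with that of vehicle-treated cultures to give inhibition.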

[7] = at 5.0 µM (retest, dose inferred, filed as 0.5)
[8] = at 50.0 µM (retest, dose inferred, filed as 5.0)

Measured: growth inhibition

BrCc1ccc([Si](c2ccccc2)(c2ccccc2)c2ccc(CBr)cc2)cc1
inactive: [1]; [7] -3% | [1]; [8] -16% | [1]; at 50.0 µM 48.1% | [2]; [7] 14% | [2]; [8] 8% | [2]; at 50.0 µM 20.1% | [3]; [7] -15% | [3]; [8] -18% | [3]; at 50.0 µM 53% | [4]; [7] -1% | [4]; [8] -25% | [5]; [7] -2% | [5]; [8] -15% | [5]; at 50.0 µM 10.5% | [6]; [7] 3% | [6]; [8] -30% | [6]; at 50.0 µM 53.5%
active: [4]; at 50.0 µM 78.5%

CCCCCCCCCCCC[n+]1cc2ccccc2cc1C
active: [1]; [7] 98% | [1]; [8] 98% | [1]; at 50.0 µM 91.7% | [2]; [7] 99% | [2]; [8] 99% | [2]; at 50.0 µM 90.8% | [3]; [7] 98% | [3]; [8] 99% | [3]; at 50.0 µM 88.5% | [4]; [7] 97% | [4]; [8] 99% | [4]; at 50.0 µM 86.7% | [5]; [7] 99% | [5]; [8] 99% | [5]; at 50.0 µM 93.2% | [6]; [7] 97% | [6]; [8] 98% | [6]; at 50.0 µM 90.8%

C(=N\Nc1c2ccccc2nc2ccccc12)/c1ccc2c(c1)OCO2
active: [1]; [8] 97% | [1]; at 50.0 µM 99.3% | [2]; [8] 99% | [2]; at 50.0 µM 84.8% | [3]; [8] 99% | [3]; at 50.0 µM 99.4% | [4]; [8] 89% | [4]; at 50.0 µM 82% | [5]; [8] 93% | [5]; at 50.0 µM 99.2% | [6]; [8] 98% | [6]; at 50.0 µM 99.3%
inactive: [1]; [7] 0% | [2]; [7] 7% | [3]; [7] 0% | [4]; [7] 2% | [5]; [7] -11% | [6]; [7] 1%

CC1=C[P+](c2ccccc2)(c2ccccc2)C=C(c2ccccc2)O1
inactive: [1]; [7] 51% | [2]; [7] 24% | [3]; [7] 25% | [4]; [7] 42% | [5]; [7] 64% | [6]; [7] 34%
active: [1]; [8] 94% | [1]; at 50.0 µM 84.5% | [2]; [8] 98% | [2]; at 50.0 µM 88.1% | [3]; [8] 94% | [3]; at 50.0 µM 87.4% | [4]; [8] 89% | [4]; at 50.0 µM 84.8% | [5]; [8] 97% | [5]; at 50.0 µM 90.4% | [6]; [8] 93% | [6]; at 50.0 µM 89%

BrCC(Br)Cc1ccc2c(c1)OCO2 (configuration not stated)
active: [6]; [8] 84%
inactive: [1]; [7] 5% | [1]; [8] 30% | [1]; at 50.0 µM 20.8% | [2]; [7] 2% | [2]; [8] 25% | [2]; at 50.0 µM -7.35% | [3]; [7] 3% | [3]; [8] 60% | [3]; at 50.0 µM 49.4% | [4]; [7] 6% | [4]; [8] 21% | [4]; at 50.0 µM -21.6% | [5]; [7] 14% | [5]; [8] 39% | [5]; at 50.0 µM 4.7% | [6]; [7] -1% | [6]; at 50.0 µM 56.9%

CCC(COS(=O)(=O)c1ccc(C)cc1)(COS(=O)(=O)c1ccc(C)cc1)COS(=O)(=O)c1ccc(C)cc1
inactive: [1]; [7] 3% | [1]; [8] 0% | [1]; at 50.0 µM 13.7% | [2]; [7] -3% | [2]; [8] 0% | [2]; at 50.0 µM 4.35% | [3]; [7] -17% | [3]; [8] -38% | [3]; at 50.0 µM 42% | [4]; [7] 3% | [4]; [8] 14% | [4]; at 50.0 µM 57.9% | [5]; [7] 3% | [5]; [8] 10% | [5]; at 50.0 µM 21.6% | [6]; [7] -35% | [6]; [8] -40% | [6]; at 50.0 µM 25.8%

C=CCCCCn1c2ccccc2c2c(C)c3c[n+](C)ccc3c(C)c21
active: [1]; [7] 99% | [1]; [8] 99% | [1]; at 50.0 µM 89.7% | [2]; [7] 99% | [2]; [8] 99% | [2]; at 50.0 µM 91.8% | [3]; [7] 97% | [3]; [8] 97% | [3]; at 50.0 µM 90.3% | [4]; [7] 100% | [4]; [8] 100% | [4]; at 50.0 µM 90.7% | [5]; [7] 98% | [5]; [8] 98% | [5]; at 50.0 µM 91.4% | [6]; [7] 98% | [6]; [8] 98% | [6]; at 50.0 µM 88.8%

COC1=CC(=O)c2c(O)c3c(c(O)c2C1=O)C=C(C)OC3O (configuration not stated)
active: [1]; at 50.0 µM 85.5% | [2]; at 50.0 µM 88% | [3]; at 50.0 µM 89% | [5]; at 50.0 µM 85.8% | [6]; at 50.0 µM 89.3%
inactive: [1]; [7] -3% | [1]; [8] 34% | [2]; [7] -2% | [2]; [8] 31% | [3]; [7] -27% | [3]; [8] 22% | [4]; [7] 7% | [4]; [8] 20% | [4]; at 50.0 µM 47.1% | [5]; [7] -4% | [5]; [8] 44% | [6]; [7] -9% | [6]; [8] 52%

c1cc(Nc2ccc(Nc3ccc(CN4CCCCC4)cc3)cc2)ccc1CN1CCCCC1
inactive: [1]; [7] 39% | [2]; [7] 31% | [3]; [7] 66% | [4]; [7] 54% | [5]; [7] 63% | [6]; [7] 36%
active: [1]; [8] 98% | [1]; at 50.0 µM 81.8% | [2]; [8] 99% | [2]; at 50.0 µM 89.8% | [3]; [8] 99% | [3]; at 50.0 µM 90.9% | [4]; [8] 99% | [4]; at 50.0 µM 83.2% | [5]; [8] 99% | [5]; at 50.0 µM 89.2% | [6]; [8] 98% | [6]; at 50.0 µM 87.5%
